Data on 39 molecules can be found in PubChem BioAssay (EPA / NIEHS).

Where “and” joins values, the source holds several entries; their conditions need not be identical. Equal values may be shown once. Some compounds were tested as several samples or in several runs, with calls that do not always agree. Calls of active or inactive are those of the source. How the source made its calls: active means hit-call score of the fitted dose curve at least 0.9, where 1 is the maximum; inactive means score below 0.9.

A short description of the experiment: ATG_NFI_CIS: Attagene CIS-FACTORIAL HepG2 Assay for human Nuclear Factor I (NFI) (AID 2282989). To be noted: HepG2 cis-regulatory reporter, NFI response element transcription; actives raise or lower the signal. Here is the method:
ATG_CIS is a cell-based, multiplexed-readout assay that uses HepG2, a human liver cell line, with measurements taken at 24 hours after chemical dosing in a 24-well plate.ATG_NFI_CIS is one of 52 assay component(s) measured or calculated from the ATG_CIS assay. It is designed to make measurements of mRNA induction, a form of inducible reporter, as detected with fluorescence intensity signals by Reverse transcription polymerase chain reaction (RT-PCR) and Capillary electrophoresis technology.Data from the assay component ATG_NFI_CIS was analyzed into 1 assay endpoint. This assay endpoint, ATG_NFI_CIS, was analyzed with bidirectional fitting relative to DMSO as the negative control and baseline of activity. Using a type of inducible reporter, measures of mRNA for gain or loss-of-signal activity can be used to understand the reporter gene at the transcription factor-level as they relate to the gene NFIA. Furthermore, this assay endpoint can be referred to as a primary readout, because this assay has produced multiple assay endpoints where this one serves a reporter gene function. To generalize the intended target to other relatable targets, this assay endpoint is annotated to the dna binding intended target family, where the subfamily is nuclear factor I.
Human liver HepG2 cells are transiently transfected with multiple reporter transcription units (MRTUs) in 6-well plates using FuGene 6 reagent (Roche; 3 ml FuGene/1 mg DNA). The MRTU constructs are regulated by a cis-regulating element (promoter). […] A major difference between the CIS and TRANS system is that in CIS activities of endogenous TFs are measured, whereas the TRANS assay evaluates changes in activities of exogenous, chimeric NR-Gal4 proteins. […] At the end of 24 hour incubation, total RNA was isolated using TriZol reagent (Invitrogen). The isolated RNA is then reverse-transcribed using oligo(dT) primer and Mo-MLV reverse transcriptase (Invitrogen) with DNAse I (Ambion) treatment for 30 min. The one-tenth of the produced cDNA was amplified by PCR using Taq DNA polymerase (Invitrogen) and two reporter sequence-specific primers. The PCR products were fluorescently labeled by primer extension with 6-arboxyfluorescein (6-FAM) 5'-labeled reporter sequence-specific primer (2 min at 95 C, 20 s at 68 C and 10 min at 72 C) and these products were digested with 5U of HpaI (New England Biolabs) for 2h at 37 C. The fragments were purified using Qiaquick PCR columns (Qiagen), analyzed on an ABI 3130xL genetic analyzer (Applied Biosystems) with peak positions identified by using a set of X-rhodamine (ROX)-labeled MapMarker1000 molecular weight standards (BioVentures). The raw capillary electrophoresis data was processed using Attagraph software (Attagene).
Regarding `NC(N)=S`, the result was inactive.

As to `CC(C)Cc1ccc(C(C)C(=O)O)cc1` (stereo not given), the result was inactive.

As to `CCn1cc(C(=O)O)c(=O)c2ccc(C)nc21`, the molecule was called inactive. In the case of `C=CC(C)CCCC(C)(C)O` (stereo not given), the outcome was inactive. The same measure, in the same setting: with `CCCCCCCCOC(C)=O` the entry was “inactive”; with `C=CCOCC(O)CO` (stereo not given), “inactive”.

In the case of `CCCCCCCCSCc1cc(C)c(O)c(CSCCCCCCCC)c1`, the result was inactive. Regarding `CC(CO)c1ccccc1` (stereo not given), the call was inactive. As for `O=C(c1ccc(OCCN2CCCCC2)cc1)c1c(-c2ccc(O)cc2)sc2cc(O)ccc12`, the AC50 is 8.99 µM (active) and 16.7 µM (active); the molecule was classed as inactive. Turning to `CCC(=O)OCC=Cc1ccccc1`, the molecule was called inactive. Turning to `CCCO[Si](OCCC)(OCCC)OCCC`, the outcome was inactive.

Regarding `CCOC(=O)C(=O)OCC`, the result was inactive. Same read-out and setting: next, `O=c1cc[nH]cc1`: “inactive”; `CC(CO)(CO)[N+](=O)[O-]`: “inactive”; `CC(C)(C)c1cccc(O)c1`: “inactive”. As for `CCCCN(CCO)CCO`, the call was inactive.

Regarding `Cc1cccc(O)c1`, the molecule was called inactive. With `C=CC(=O)OCCCCCC`, the molecule was called inactive. Take `CC(C)CCOC(=O)CC(C)C`: the call was inactive. On the same count and under the same terms, with `Cc1cc(N)n(-c2ccccc2)n1` the entry was “inactive”; with `COC(=O)c1cccc(C(=O)OC)c1`, “inactive”.

In the case of `COc1ccc(C(C)=O)cc1`, the molecule was called inactive. Take `ClCCOCCOCCCl`: the result was inactive. Consider `S=c1[nH][nH]c(=S)s1`, for which the result was inactive. The same measure, in the same setting: with `CCC(C)(CCCC(C)C)OC(C)=O` (stereo not given) the entry was “inactive”. On the same count and under the same terms, with `CCCCOCCOC(=O)c1ccccc1C(=O)OCCOCCCC` the entry was “inactive”; with `COc1ccc2[nH]cc(CCNC(C)=O)c2c1`, “inactive”. `C=CC(C)(CCC=C(C)C)OC(=O)CC` (stereo not given): the molecule was classed as inactive. In the case of `CCCCC1CCCCC(=O)O1` (stereo not given), the result was inactive.

Take `c1ccc2c(c1)-c1ccc3ccc4cccc5cc-2c1c3c45`: the result was inactive. Same read-out and setting: next, `NNC(=O)OCc1ccccc1`: “inactive”; `O=S(=O)(O)CCCN1CCOCC1`: “inactive”; `CCCC[N+](C)(CCCC)CCCC`: “inactive”. Regarding `Nc1cc([N+](=O)[O-])ccc1C(=O)O`, the molecule was classed as inactive. On the same count and under the same terms, with `C1=COCCC1` the entry was “inactive”. Regarding `CCOCC(C)O` (stereo not given), the molecule was called inactive. Same read-out and setting: next, `CC(O)COCC(C)O` (stereo not given): “inactive”; `CCCCOCCOCCO`: “inactive”.

Take `N=C1N=C(N)c2ccccc21`: the call was inactive.
